# Laboratory results published in PubChem BioAssay.
# “And” between values parts separate entries of the source, which are not always exact repeats. Identical values can stand only once. Some structures have more than one record in an assay (separate samples or runs), and their calls can disagree. The source made the active and inactive calls.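 The calls were made as follows, unless noted: active = compounds whose cell count with miR-34 switched on is under 0.7 times the count with it off; inactive = the rest.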
# Experiments:
# [1] = liver-stage malaria parasite growth inhibition, primary screen, cell-based, HepG2, luciferase luminescence, HepG2 viability (AID 624349; in the data active = parasite load remaining mostly below about 12%, no sharp cut-off; inactive = mostly above about 10%;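 also: 100% = mean of DMSO negative control wells on the same plate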); details: P. berghei liver stage in HepG2, luciferase luminescence, concentration not given here; parasite load remaining: stronger effect = lower value; viability: measured here: HepG2 viability without parasites
# [2] = sensitizers of A549 cells to miR-34 induction, primary screen, imaging, A549 dox-inducible miR-34, nuclei and caspase counts (AID 1347080); details: A549 miR-34 inducible, Hoechst nuclei count, 48 h
# [3] = survival rescue of mitochondrial mutant cells in low glucose, primary screen, MELAS cybrids, Rieske KO mouse fibroblasts, CellTiter-Glo (AID 1508586;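 active = mean z-score across replicates of 1.96 or higher in either the MELAS or the Rieske mutant cell line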;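 also: z relative to plate mean and SD of compound and empty wells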)
# [4] = viability rescue of complex I mutant cybrids, primary screen, cell-based, galactose medium, ATP luminescence (AID 1645843;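 active = z-score of at least 1.8 in each of two replicates, scored against plate mean and spread of sample wells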;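 also: positive z means more ATP and so rescue of galactose-driven cybrid death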); details: complex I mutant cybrid cells, 72 h, stronger effect = higher value
# [5] = hESC survival regulators, cell-based (AID 493140; call rule not given here;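 also: cells exposed to compounds for four days before counting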); details: human embryonic stem cell survival screen; stronger effect = higher value
# [6] = measured here: relative caspase fold change +Dox/-Dox
# [7] = measured here: total cells with miR-34 induction, stronger effect = lower value
# [8] = measured here: total cells without miR-34 induction
# [9] = MELAS cybrid survival, CellTiter-Glo 48 h, stronger effect = higher value
# [10] = Rieske KO mouse fibroblast survival, CellTiter-Glo 72 h
# [11] = stronger effect = lower value, cell number ratio, induced over uninduced
SMILES,parasite load remaining [1],viability [1],fold change ([2]; stronger effect = lower value),"fold change [2, 6]","cell count [2, 7]","cell count [2, 8]","z-score [3, 9]","z-score [3, 10]",z-score [4],"fold change [2, 11]",survival [5]
CCCC(=O)OCC[N+](C)(C)C,42.8% (inactive),107%,0.934 (inactive),0.999,10000,10700,0.357 (inactive),0.101,0.43 (inactive),,
C=C1N[C@@H](Cc2ccc3[nH]cc(CCN(C)C)c3c2)CO1,49.1% (inactive),107%,0.795 (inactive),1.08,9100,11400,0.499 (inactive),0.377,0.28 (inactive),,
CCOC(=O)c1cncn1[C@@H](C)c1ccccc1,94.8% (inactive),128%,0.937 (inactive),0.906,8390,8960,-0.428 (inactive),-0.415,,,
C[C@]12CCC(=O)CC1CCC1C2CC[C@@]2(C)C1CC[C@]2(C)O (stereo not given in full),,,0.938 (inactive),1.8,9370,9990,,,-0.195 (inactive),,
C[N+]1(C)C2CC[C@H]1CC(OC(=O)C(CO)c1ccccc1)C2 (stereo not given in full),93.5% (inactive),105%,,1.32,8910,9340,0.0273 (inactive),-0.854,,0.955 (inactive),
Clc1ccc(C(Cn2ccnc2)OCc2csc3c(Cl)cccc23)c(Cl)c1 (stereo not given),93.3% (inactive) and 30.9% (inactive),80.2% and 95%,0.952 (inactive) and 0.861 (inactive),0.728 and 1,7030 and 8370,7390 and 9720,0.182 and 1.75 (inactive),2.82 and 1.72,,,10.7 (inactive)
CN1[C@@H]2CC[C@H]1CC(OC(=O)C1C=Nc3ccccc31)C2 (stereo not given in full),130% (inactive),98.7%,,1.46 and 2.72,8760 and 8980,10300 and 9930,2.22 (active) and 0.522 (inactive),-0.387 and 0.113,,0.853 (inactive) and 0.904 (inactive),
CC(=O)OCC(=O)[C@H]1CC[C@H]2[C@@H]3CC[C@H]4C[C@H](O)CC[C@]4(C)[C@H]3C(=O)C[C@]12C,133% (inactive),77.5%,0.969 (inactive),0.588,8940,9230,-0.0226 (inactive),0.294,,,32.2 (inactive)
CC(C)[C@]12OC1C1O[C@]13[C@]1(OC1CC1C4=C(CC[C@@]13C)C(=O)OC4)C2O (stereo not given in full),,,,1.93,2260,2320,,,-1.85 (inactive),0.971 (inactive),
